# Laboratory results from PubChem BioAssay (NCATS).
# Inconclusive results are not listed. Activity calls are given as the source filed them. The call rests on the fitted dose curve.
# Experiment: Validation screen for inhibitors of Lassa infection (AID 463096)
# Settings: Lassa virus infection, cell-based; series mostly up to 46.1 µM
row,SMILES,outcome
1,Nc1ccc(S(=O)(=O)Nc2ccnn2-c2ccccc2)cc1,inactive
2,C[N+](C)(C)CCOC(N)=O,inactive
3,NC(Cc1ccc(Cl)cc1)C(=O)O (stereo not drawn),inactive
4,COc1cc(-c2ccc(=O)[nH]n2)ccc1OC(F)F,inactive
5,C[N+](C)(C)CCCCCC[N+](C)(C)C,inactive
6,COc1ccc(C2CNC(=O)C2)cc1OC1CCCC1 (stereo not drawn),inactive
7,CN1CCN(CC(=O)N2c3ccccc3C(=O)Nc3cccnc32)CC1,inactive
8,NC(=O)c1ncn([C@@H]2O[C@H](CO)[C@@H](O)[C@H]2O)c1O,inactive
9,C[C@]12CCC(=O)C=C1CC[C@@H]1[C@@H]2[C@@H](O)C[C@@]2(C)[C@H]1CC[C@]2(O)C(=O)COC(=O)CCC(=O)O,inactive
10,NC(=O)N1c2ccccc2C=Cc2ccccc21,inactive
11,O=c1[nH]c(=O)n([C@H]2C[C@H](O)[C@@H](CO)O2)cc1Br,inactive
12,CCN1CCC[C@H]1CNC(=O)c1c(O)c(Cl)cc(Cl)c1OC,inactive
13,O=C1NCC2(CCN(CCc3ccccc3)CC2)O1,inactive
14,CCN(CC)CCNC(=O)c1ccc(N)cc1,inactive
15,C=CC(N)CCC(=O)O (stereo not drawn),inactive
16,CN=C(NC#N)NCCSCc1nc[nH]c1C,inactive
17,NC(N)=NC(=O)Cc1c(Cl)cccc1Cl,inactive
18,CN=C(NC#N)Nc1ccc(C2=NNC(=O)CC2C)cc1 (stereo not drawn),inactive
19,CCCCCCCCCCCCCCCC(=O)NCCO,inactive

row,SMILES,outcome
1,NCCCCCC(=O)O,inactive
2,CC[N+](CC)(CC)CCOc1cccc(OCC[N+](CC)(CC)CC)c1OCC[N+](CC)(CC)CC,inactive
3,CO/N=C(\C(=O)N[C@@H]1C(=O)N2C(C(=O)O)=C(COC(C)=O)CS[C@H]12)c1csc(N)n1 (stereo in doubt),inactive
4,Cc1nc2ccccn2c(=O)c1CCN1CCC(C(=O)c2ccc(F)cc2)CC1,inactive
5,CC1COc2c(N3CCN(C)CC3)c(F)cc3c(=O)c(C(=O)O)cn1c23 (stereo not drawn),inactive
6,COc1ccc2[nH]cc(CCNC(C)=O)c2c1,inactive
7,CNCC(O)c1ccc(O)c(O)c1 (stereo not drawn),inactive
8,CC(C)NCC(O)c1ccc(NS(C)(=O)=O)cc1 (stereo not drawn),inactive
9,Cc1cnc(NC(=O)C2=C(O)c3ccccc3S(=O)(=O)N2C)s1,inactive
10,CC(C)NCC(O)c1cc(O)cc(O)c1 (stereo not drawn),inactive
11,c1ccc2c(c1)CCCC2C1=NCCN1 (stereo not drawn),inactive
12,CC(=O)OCC(=O)[C@@]1(O)CC[C@H]2[C@@H]3CCC4=CC(=O)CC[C@]4(C)[C@H]3C(=O)C[C@@]21C,inactive
13,CC(=O)c1ccc(S(=O)(=O)NC(=O)NC2CCCCC2)cc1,inactive
14,Cn1c(=O)c2[nH]cnc2n(C)c1=O,inactive
15,CCN(CC)CCNC(=O)c1cc(S(C)(=O)=O)ccc1OC,inactive
16,CCN(CC)CC#CCOC(=O)C(O)(c1ccccc1)C1CCCCC1 (stereo not drawn),inactive
17,C[C@H]1O[C@@H](n2cc(F)c(=O)[nH]c2=O)[C@H](O)[C@@H]1O,inactive
18,CCn1cc(C(=O)O)c(=O)c2cc(F)c(N3CCNC(C)C3)c(F)c21 (stereo not drawn),inactive
19,CCN1CCC[C@H]1CNC(=O)c1cc(S(N)(=O)=O)ccc1OC,inactive
